Screening results (PubChem)
An excerpt weighted towards active compounds, which were near 6.6% of everything screened.
KB-V1 MDR tox = qHTS assay for MDR1-selective chemotherapeutics: Primary screen using the drug-selected MDR subline cells KB-V1. Potency, µM (series often up to 46.1 µM), actives largely listed as cytotoxic. KB-V1 MDR cells viability, CellTiter-Glo, 72 h. 3.4% of 400,000 active; note: % is set by controls: 0 for no effect and ±100 for the full control effect; nearly all actives have a fitted effect of over 60% in size
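Cytotoxicity via CellTiter-Glo luminescence after 72 h compound exposure at 37 degrees C. Cells: drug-selected KB-V1 line, DMEM phenol-red free plus 10% FBS. Compounds tested at multiple concentrations; normalized data fitted to concentration-effect curves.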
TGFb inhibitor = qHTS for Inhibitors of TGF-b. HepG2 CAGA-GFP TGF-b/SMAD3 reporter, GFP fluorescence, 18 h; TGF-beta stimulated, 500 pg/mL final. Potency, µM (doses to about 46.1 µM), for inactives: top-dose activity, negative = inhibition, hits mostly inhibitors. 1.2% of 410,000 active. AID 588855, 2011; note: % is set by controls: 0 for no effect and ±100 for the full control effect; nearly all actives have a fitted effect of over 65% in size
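Read-out: total well GFP (ex488/em500-530) summed from mean per-cell fluorescence. Cells: HEPG2 CAGA-GFP, 1% FBS DMEM, 18 h at 37 degrees C with 500 pg/mL final TGF-beta. Unstimulated wells served as the full-inhibition control; stimulated DMSO wells = 0%.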
HepG2 viability = qHTS for Inhibitors of TGF-b: Cytotox Counterscreen; 0.76% of 410,000 active; Potency, µM (highest dose often 46.1 µM), for the others: at the top dose activity change, negative = cytotoxicity, actives largely listed as cytotoxic; HepG2 CAGA-GFP viability, ATP luminescence, 18 h; AID 588856, 2011
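HepG2 CAGA-GFP cells (1000/well, DMEM with 1% FBS) received compound, then TGF-beta at 500 pg/mL final, and were incubated 18 hours at 37 degrees C. Viability was read by CellTiter-Glo luminescence. Media-only wells were set as complete cell-killing and DMSO as no toxicity.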
HT1080 IDH1KD tx = qHTS for induction of synthetic lethality in tumor cells producing 2HG: qHTS for the HT-1080-IDH1KD cell line; HT-1080 IDH1 knockdown viability, ATP luminescence, 48 h; Potency, µM (doses to about 46.1 µM), inactives show at the top dose activity, negative = toxicity, actives largely listed as cytotoxic; 2% of 360,000 active; AID 686971, 2013;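 note: 0% = DMSO wells and -100% = cell-free medium wells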
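Luminescent ATP read-out (CellTiter-Glo, 10 min at room temperature) after 48 h compound exposure at 37 °C gave viability of IDH1-knockdown HT-1080 cells. Activity was normalised to DMSO and cell-free wells, then fitted as concentration-response curves.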
KB-3-1 cytotox = qHTS assay for MDR1-selective chemotherapeutics: Primary screen using the parental adenocarcinoma cell KB-3-1. AID 1347075, 2019. 1.4% of 400,000 active. KB-3-1 viability, CellTiter-Glo ATP luminescence, 72 h. Potency, µM (highest dose often 46.1 µM), usual class: cytotoxic; note: % is set by controls: 0 for no effect and ±100 for the full control effect; nearly all actives have a fitted effect of over 60% in size
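KB-3-1 cells, DMEM (no phenol red) + 10% FBS; compound by pin transfer, 72 h, 37 °C. Readout: CellTiter-Glo luminescence after 10 min. Data normalized, curve-fitted.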
HT1080-NT tox = qHTS for induction of synthetic lethality in tumor cells producing 2HG: qHTS for the HT-1080-NT fibrosarcoma cell line. HT-1080-NT fibrosarcoma viability, CellTiter-Glo ATP luminescence, 48 h. Potency, µM (titrated, usually from 46.1 µM), for the others: at the top dose activity, negative = less viability, most hits filed as cytotoxic. 1.6% of 360,000 active;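 note: NT is the 2HG producing partner of a matched IDH1 knockdown line; 0% = DMSO-treated cells and -100% = media-only wells without cells; nearly all actives have a fitted effect of over 55% in size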
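Fibrosarcoma NT cells, 750 per well in 5% FBS RPMI, were exposed to compound for 48 hours. Viability: CellTiter-Glo luminescence.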
Numbers without * were called inactive; i = inactive; ? = inconclusive; · = no result given. Calls come from the whole dose curve; as a rule, active = well fitted curve in the direction sought with a large enough effect; inconclusive = small, poorly fitted or top-dose-only effect, or another doubt; inactive = no such curve, though single readings can be large; an effect the other way counts as inactive or inconclusive. Potency is the fitted concentration of half-maximal effect.

SMILES	KB-V1 MDR tox	TGFb inhibitor	HepG2 viability	HT1080 IDH1KD tx	KB-3-1 cytotox	HT1080-NT tox
COc1ccc(OC)c(NC(=O)CN(c2ccc(C)cc2)S(=O)(=O)c2c(C)noc2C)c1	?	4%	-26%	-11%	?	-21%
C=C1C(=O)[C@]23C[C@H]1CC[C@H]2[C@]1(C)[C@@H](OC(C)=O)CC[C@@](C)(C(=O)OC)[C@H]1C[C@@H]3OC(C)=O	i	?	5.6µM*	2.6µM*	?	3.7µM*
Cc1cc(C)cc(-n2cnc3cc(C(=O)NCCc4ccccc4)ccc32)c1	·	?	-20%	·	·	·
O=C(N/N=C/c1ccccc1Cl)c1[nH]c2ccc(Br)cc2c1-c1ccccc1	5.8µM*	84%	-27%	0.46µM*	?	0.52µM*
Cc1cccc(-c2nc(CSCC(=O)NCCc3ccc(Cl)cc3)c(C)o2)c1	i	13µM*	-66%	·	i	·
Cc1ccc2nc(-c3ccccc3)cc(C(=O)Nc3cccnc3)c2c1	2.9µM*	?	6%	8%	i	1%
CC(=O)OCC(NC(=O)C1CCCN1C(=O)OC(C)(C)C)C1OC(n2cc(F)c(=O)[nH]c2=O)C(OC(C)=O)C1OC(C)=O (centres undefined)	·	-5%	0%	·	·	·
CCN(CC)S(=O)(=O)c1cc(NC(=O)Cn2ncc(Cl)c(Cl)c2=O)ccc1C	i	-18%	1%	7.3µM*	?	10µM*
Cc1coc2cc3oc(=O)c(CCC(=O)N4CCCCC4)c(C)c3cc12	i	-16%	-33%	·	i	·
Cn1c(SCc2ccc(Cl)cc2)nc(C(F)(F)F)cc1=O	16µM*	-25%	-20%	-23%	?	3%
COc1cccc(CNC(=O)C2CCN(S(=O)(=O)N3CCC4(CC3)OCCO4)CC2)c1	i	3%	3%	1%	i	-1%
CC(C)c1ccc(NC(=O)c2ccc(-c3ccnn3C)c3ccoc23)cc1	i	24%	-45%	18µM*	i	15µM*
COc1ccc(-c2nnn(CC(=O)N(Cc3cccs3)C(C)C(=O)NC3CCCC3)n2)cc1OC (centres undefined)	2.1µM*	-5%	-19%	?	i	-28%
COc1cc(OC)c2c(-c3cccc(-c4ccc(OC)c(F)c4)c3)cc(=O)oc2c1	i	?	-20%	0.65µM*	0.92µM*	?
O=C(CCCN1C(=O)/C(=C\c2ccccc2)SC1=S)Nc1ccc(O)cc1	?	?	-7%	15µM*	?	23µM*
O=C1C(C2=C(O)c3ccccc3C2=O)=Nc2ccccc21	7.3µM*	268%	11µM*	?	?	-27%
COc1ccc(-c2cc(C(F)(F)F)nc(SCCC(=O)Nc3ccc(NC(C)=O)cc3)n2)cc1	i	4%	-5%	·	i	·
COc1ccc(CCC(=O)OCC(=O)NC2CCCC2)cc1OC	i	?	-60%	12%	i	14%
CCOc1ccc(NC(=O)Nc2ccccc2SC)cc1	?	5%	-62%	-23%	?	-22%
O=C(CC(SCCO)c1ccc([N+](=O)[O-])cc1)c1ccco1 (centres undefined)	i	?	-55%	-4%	21µM*	0%
COc1cc(/C=C/C(=O)Nc2ccncc2)cc(OC)c1OC	i	-34%	-47%	1%	i	0%
C[N+]1(CC(=O)c2ccc(I)cc2)CCCc2ccccc21 (centres undefined)	i	-14%	-41%	·	?	·
CCCCCCOc1ccc(OC(=O)c2ccncc2)cc1	i	17%	0%	16µM*	i	?
COC(=O)N/N=C/c1cc(Cl)c(OCc2ccccc2F)c(OC)c1	i	-11%	10µM*	-27%	i	-29%
C=C(C)COc1ccc(-c2n[nH]c(C)c2-c2ccc(OC)c(OC)c2)c(O)c1	5.8µM*	?	-49%	1.5µM*	6.5µM*	4.1µM*
SMILES	KB-V1 MDR tox	TGFb inhibitor	HepG2 viability	HT1080 IDH1KD tx	KB-3-1 cytotox	HT1080-NT tox
Clc1cccc(Cl)c1Cn1cnc(=NCc2ccco2)c2[nH]cnc21	8.2µM*	-10%	-14%	?	i	-6%
c1cc2c3c(cccc3c1)C(N1CCOCC1)=N2	?	1%	13%	17%	i	4%
CN(C(=O)c1nn(C)c2c1COc1ccccc1-2)c1cccc(C(F)(F)F)c1	·	-7%	1%	·	·	·
O=C(c1ccc2c(c1)OCO2)N1CCN(c2ccc(Cl)cc2)CC1	?	-6%	-45%	1%	i	5%
COCCN(C(=O)c1ccc2c(c1)S(=O)(=O)N=C1CCCCCN12)c1c(N)n(CC(C)C)c(=O)[nH]c1=O	i	6%	10%	2%	i	7%
COc1ccc(CC(=O)NCCc2csc(-c3cccc(C)c3)n2)cc1	·	-24%	-24%	·	·	·
C=C1C(=O)[C@]23C[C@H]1CC[C@H]2[C@]1(C)[C@@H](O)CC[C@@](C)(C(=O)O)[C@H]1C[C@@H]3O	i	8.9µM*	-89%	?	i	?
COc1ccc(NC(=O)Nc2cnccn2)c(OC)c1	5.8µM*	-18%	-2%	8%	5.2µM*	5%
COc1ccc(C(=O)NNC(=O)c2cccs2)cc1S(=O)(=O)N1CCOCC1	i	9%	16%	18%	?	1%
O=c1[nH]c2ccc(NCc3ccccc3OCc3ccc(Cl)cc3)cc2[nH]1	i	?	-30%	?	?	16µM*
COc1ccc(OC)c(NC(=O)Cn2cc(C=O)c3ccccc32)c1	i	10µM*	-30%	-11%	i	-19%
O=C(NCCc1ccc(Cl)cc1)C1CCC(=O)N1Cc1ccccc1Cl (centres undefined)	23µM*	-1%	-20%	-20%	i	-4%
CC(=O)N1CCCC1c1nc2ccccc2n1Cc1cc(C)ccc1C (centres undefined)	i	1%	-20%	·	i	·
COc1ccc(CCNC(=O)c2ccc(Cn3c(SCc4ccccc4)nc4cccnc43)cc2)cc1	i	-21%	-18%	·	i	·
CC1=C(C(=O)N(C)C)CC(CC(=O)NCCCCc2ccccc2)C(=O)N1Cc1ccc(C(C)(C)C)cc1 (centres undefined)	?	?	-22%	-26%	i	-22%
COc1ccc2nc(SCc3ccccc3C)nc(C)c2c1	15µM*	-14%	-20%	4%	i	-3%
COc1ccc(CCNC(=O)CSc2nnc(-c3ccc(C)cc3)c(-c3ccc(C)cc3)n2)cc1OC	i	-10%	-35%	·	i	·
